Assay results reported in the supplement of paper PMC10338343.
± gives the standard deviation.

tested on: EfPiwi piRISC loaded with L1MC piRNA (26 nt); test: pre-steady-state target cleavage rate (min^-1); auxiliary factor: 500 nM Ephydatia muelleri Gtsf1; guide: L1MC piRNA 5'p-UAACUAAAUACUAUGCAAGCUGUAGG; MIWI and MILI are mouse PIWI proteins and EfPiwi is from a freshwater sponge; tags in brackets are library labels; higher = faster piRNA-guided slicing of the target
Outline: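 Using HEPES–potassium acetate buffer at 33 °C, 1 nM active affinity-purified piRISC with a single synthetic guide was mixed with 0.1 nM transcribed, DNA-blocked target RNA library for 0–8 or 0–960 min, with or without 500 nM GTSF1 partner protein. Uncleaved targets were sequenced and normalised to depth and to weakly complementary targets, and three trials were pooled with k3 capped at 0.0001 min^-1. A burst-and-steady-state fit gave the pre-steady-state cleavage rate.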

Point of comparison: UCCUGCUACAGCUUUGCAUAGUAUUUAGUUA, “pre-steady-state target cleavage rate” value 0.0161 ± 0.0053. Against it:
- UCCUGGAUCAGCAUGCUUAGUAUUUAGUUA — within error, 0.0112 ± 0.0042
- UCCUGGUAGCAGCUUGCAUAGUAUUUAGUUA — higher, 0.0746 ± 0.02
- UCCUGGUAGAGCUUGCAUAGUAAUUAGUUA — lower, 0.00406 ± 0.0024
- UCCUCCUACAGCUUGCCUAGUAUUUAGUUA — higher, 0.0514 ± 0.014
- UCCUGGAACGGCUUGCAUAGUAUUUAGUUA — within error, 0.0243 ± 0.0075
- UCCUGGAACAGCUUGGCAUAGUAUUUAGUUA — within error, 0.0094 ± 0.0031
- UCCUGGAUGUCGAACGUAAGUAUUUGGUUA — lower, < 0.0001
- UCCUGGAUGUGCAUUGCAUAGUAUUUAGUUA — within error, 0.0129 ± 0.0042
- UCCUGGUACAGCUUCCAUAGUAUUUAGAAA — lower, 0.00336 ± 0.0013
- UCCUCCUCACAGCUUGCAUAGUAUUUAGUUA — higher, 0.191 ± 0.046
- UCCUCCUUCAGCUUGCAUAGUUUUUAGUUA — lower, 0.00713 ± 0.0023
- UCCUGGAUGAGCUUGCAUAGUAUUUAGUUA [g2:g21:cont:t1A] — higher, 0.0338 ± 0.0087
- UCCUGGAUGAGCUUCCAUAGUAUUUAGAAA — lower, 0.00248 ± 0.0019
- UCCUGGAUGUCGAACCAUAGCUAUUUAGUUA — lower, < 0.0001
- UCCUGGUACGAGCUUGCAUAGUAUUUAGUUA — within error, 0.00873 ± 0.0027
- UCCUGGAUCUGCUUGCAAAGUAUUUAGUUA — higher, 0.0405 ± 0.011
- UCCUGGAUGUCGAACGUAUGUUAUUUAGUUA — lower, < 0.0001
- UCCUGCUUCAGCUUGCAUAGUAUUUAGUAA — within error, 0.00811 ± 0.0033
- UCCUCCUACAGGUUGCAAAGUAUUUAGUUA — higher, 0.0547 ± 0.011
- UCCUGGAUGUGCUUCCAUAGUAUUUAGAAA — lower, 0.00625 ± 0.0039
- UCCUGGAUGUCGAACGUAUCAAUAUAGUUA — lower, < 0.0001
- UCCUGGAUGAGGUUGCAUAGUAUUUAGAAA — lower, 0.00315 ± 0.0029
- UCCUCGUACAGCUUGCAUAGUAUUUAGUAA — within error, 0.00794 ± 0.0029
- UCCUGCUACGAGCUUGCAUAGUAUUUAGUUA — within error, 0.00866 ± 0.0022
- UCCUCCUACAGCUUCCAUAGUAUUUAGAAA — lower, 0.00369 ± 0.0018
- UCCUGGAUGAGCUUGCAUACUAUUUAGAUA — lower, 0.00231 ± 0.0021
- UCCUGGAUGUCGAACGUUAGUAUUUAGAUA — lower, < 0.0001
- UCCUGCUACAGCUUGCAUAGUAUUAUGUAA — lower, 0.00194 ± 0.0019
- UCCUGGAUCAGCUUCCAUAGUAUUUAGAUA — lower, 0.00231 ± 0.0018
- UCCUCCAACAGCUUGCAUAGUAUUUAGUUA — higher, 0.113 ± 0.032
- UCCUGGAUGAGCUUGCAUUGUAUUUAGUUA — lower, 0.00376 ± 0.0029
- UCCUGGAUGUCGAACGACAGUAUUUAGUUA — lower, < 0.0001
- UCCUGGAUGUCCUUGCAUAGUAUUUAGUUA [g2:g19:cont:t1A] — within error, 0.00824 ± 0.003
- UCCUCCUACAGCUUGGAUAGUUUUUAGUUA — within error, 0.0265 ± 0.007
- UCCUGGAUGAGCUUGCAUAGUAAUUACAAA — lower, 0.00446 ± 0.0034
- UCCUGGAUGUCGAACCAUGGUAUUUAGUUA — lower, < 0.0001
- UCCUCCUACAGCUUGCAUAGUAUUUAGUUC [g2:g26:cont:t1C] — higher, 0.146 ± 0.035
- UCCUGGAACAGGUUGCUUAGUAUUUAGUUA — within error, 0.00924 ± 0.0022
- UCCUGGUACAGCUUGCAUAGUAUUCUAGUUA — lower, 0.0044 ± 0.003
